Results published in ChEMBL document CHEMBL2218924, “A broad activity screen in support of a chemogenomic map for kinase signalling research and drug discovery” (Biochem J, 2013).

Legend:
[1] = target: Serine/threonine-protein kinase 33 (Homo sapiens) (UniProt Q9BYT3); conditions: at 1 µM
[2] = target: Serine/threonine-protein kinase 33 (Homo sapiens) (UniProt Q9BYT3); conditions: at 10 µM
[3] = target: Serine/threonine-protein kinase PLK2 (Homo sapiens) (UniProt Q9NYY3); conditions: at 1 µM
[4] = target: Serine/threonine-protein kinase PLK2 (Homo sapiens) (UniProt Q9NYY3); conditions: at 10 µM
[5] = target: Tyrosine-protein kinase SYK (Homo sapiens) (UniProt P43405); conditions: at 1 µM
[6] = target: Tyrosine-protein kinase SYK (Homo sapiens) (UniProt P43405); conditions: at 10 µM
[7] = target: T1, Mitogen-activated protein kinase kinase kinase 7 (Homo sapiens) (UniProt O43318); conditions: at 1 µM
T1 sequence (whole entry): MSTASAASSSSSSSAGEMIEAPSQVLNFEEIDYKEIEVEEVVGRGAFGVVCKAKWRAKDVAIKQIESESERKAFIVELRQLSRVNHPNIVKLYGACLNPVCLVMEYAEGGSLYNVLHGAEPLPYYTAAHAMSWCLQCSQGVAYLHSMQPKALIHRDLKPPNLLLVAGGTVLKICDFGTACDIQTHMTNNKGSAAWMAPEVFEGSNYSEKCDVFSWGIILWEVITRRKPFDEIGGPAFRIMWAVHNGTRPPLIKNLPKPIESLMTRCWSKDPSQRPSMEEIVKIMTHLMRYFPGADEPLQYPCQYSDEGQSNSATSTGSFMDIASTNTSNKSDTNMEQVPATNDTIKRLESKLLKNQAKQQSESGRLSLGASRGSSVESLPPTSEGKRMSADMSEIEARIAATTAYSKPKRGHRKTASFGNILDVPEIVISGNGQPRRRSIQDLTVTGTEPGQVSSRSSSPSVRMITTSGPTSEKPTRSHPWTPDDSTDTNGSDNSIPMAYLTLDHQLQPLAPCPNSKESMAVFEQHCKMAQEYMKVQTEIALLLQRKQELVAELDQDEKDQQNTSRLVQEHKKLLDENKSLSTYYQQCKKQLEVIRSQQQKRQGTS

[8] = target: T1, Mitogen-activated protein kinase kinase kinase 7 (Homo sapiens); conditions: at 10 µM
[9] = target: T2, Serine/threonine-protein kinase TAO1 (Homo sapiens) (UniProt Q7L7X3); conditions: at 1 µM
T2 sequence (whole entry): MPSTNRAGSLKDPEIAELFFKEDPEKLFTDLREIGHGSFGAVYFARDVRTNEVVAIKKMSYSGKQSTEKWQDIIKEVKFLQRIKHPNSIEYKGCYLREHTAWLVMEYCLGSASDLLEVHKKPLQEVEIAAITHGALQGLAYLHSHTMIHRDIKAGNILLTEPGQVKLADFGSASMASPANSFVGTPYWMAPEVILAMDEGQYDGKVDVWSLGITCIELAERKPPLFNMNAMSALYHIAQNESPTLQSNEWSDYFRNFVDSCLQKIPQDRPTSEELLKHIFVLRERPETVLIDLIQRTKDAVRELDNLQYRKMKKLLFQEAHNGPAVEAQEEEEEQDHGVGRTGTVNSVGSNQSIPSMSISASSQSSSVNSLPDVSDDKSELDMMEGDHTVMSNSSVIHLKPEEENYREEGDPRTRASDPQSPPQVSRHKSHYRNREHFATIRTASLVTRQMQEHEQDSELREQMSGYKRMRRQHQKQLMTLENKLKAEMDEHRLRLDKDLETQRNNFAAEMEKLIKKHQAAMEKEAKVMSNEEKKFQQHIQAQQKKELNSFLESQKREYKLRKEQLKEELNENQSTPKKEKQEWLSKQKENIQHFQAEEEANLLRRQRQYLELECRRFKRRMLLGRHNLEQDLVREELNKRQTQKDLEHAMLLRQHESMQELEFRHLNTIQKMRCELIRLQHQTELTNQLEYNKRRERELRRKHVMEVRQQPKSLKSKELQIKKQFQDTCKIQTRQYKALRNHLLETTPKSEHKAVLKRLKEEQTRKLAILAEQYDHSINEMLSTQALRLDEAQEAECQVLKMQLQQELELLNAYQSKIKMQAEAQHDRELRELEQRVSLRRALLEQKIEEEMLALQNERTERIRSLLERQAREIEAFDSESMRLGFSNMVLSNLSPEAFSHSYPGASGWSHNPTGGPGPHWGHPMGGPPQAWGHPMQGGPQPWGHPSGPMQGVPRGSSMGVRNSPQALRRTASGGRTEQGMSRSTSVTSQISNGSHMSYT

[10] = target: T2, Serine/threonine-protein kinase TAO1 (Homo sapiens); conditions: at 10 µM
[11] = target: T3, Serine/threonine-protein kinase TAO2 (Homo sapiens) (UniProt Q9UL54); conditions: at 1 µM
T3 sequence (whole entry): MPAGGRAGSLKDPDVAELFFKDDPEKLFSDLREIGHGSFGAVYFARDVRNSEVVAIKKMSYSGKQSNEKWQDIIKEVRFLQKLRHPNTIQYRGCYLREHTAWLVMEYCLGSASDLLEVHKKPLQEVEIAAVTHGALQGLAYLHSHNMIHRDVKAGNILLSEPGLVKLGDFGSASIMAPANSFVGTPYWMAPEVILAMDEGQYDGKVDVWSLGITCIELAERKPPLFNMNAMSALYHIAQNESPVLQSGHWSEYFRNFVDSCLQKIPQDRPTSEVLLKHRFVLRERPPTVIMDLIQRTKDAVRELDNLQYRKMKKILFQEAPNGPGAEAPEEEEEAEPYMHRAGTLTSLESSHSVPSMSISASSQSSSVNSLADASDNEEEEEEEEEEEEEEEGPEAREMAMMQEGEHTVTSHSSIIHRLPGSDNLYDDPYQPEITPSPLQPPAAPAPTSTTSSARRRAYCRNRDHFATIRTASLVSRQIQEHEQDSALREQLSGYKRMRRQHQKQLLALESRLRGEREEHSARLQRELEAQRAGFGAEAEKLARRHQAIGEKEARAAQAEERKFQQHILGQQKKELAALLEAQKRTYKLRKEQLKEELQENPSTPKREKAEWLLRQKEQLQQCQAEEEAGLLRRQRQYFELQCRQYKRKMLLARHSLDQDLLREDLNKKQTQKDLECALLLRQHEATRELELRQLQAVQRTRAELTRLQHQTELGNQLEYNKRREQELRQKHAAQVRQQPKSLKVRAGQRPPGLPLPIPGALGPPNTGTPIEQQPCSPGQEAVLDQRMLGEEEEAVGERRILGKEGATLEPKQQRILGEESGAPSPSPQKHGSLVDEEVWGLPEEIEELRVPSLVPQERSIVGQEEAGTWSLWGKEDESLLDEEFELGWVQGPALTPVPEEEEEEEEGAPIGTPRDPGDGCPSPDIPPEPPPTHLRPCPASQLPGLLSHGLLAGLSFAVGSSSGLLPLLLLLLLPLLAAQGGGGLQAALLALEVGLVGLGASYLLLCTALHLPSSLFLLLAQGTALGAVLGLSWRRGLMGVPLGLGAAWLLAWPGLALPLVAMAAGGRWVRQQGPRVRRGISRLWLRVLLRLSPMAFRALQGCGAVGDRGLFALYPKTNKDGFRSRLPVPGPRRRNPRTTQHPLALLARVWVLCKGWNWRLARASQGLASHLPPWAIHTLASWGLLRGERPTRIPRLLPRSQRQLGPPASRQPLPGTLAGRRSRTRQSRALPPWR

[12] = target: T3, Serine/threonine-protein kinase TAO2 (Homo sapiens); conditions: at 10 µM
[13] = target: T4, Serine/threonine-protein kinase TAO3 (Homo sapiens) (UniProt Q9H2K8); conditions: at 1 µM
T4 sequence (whole entry): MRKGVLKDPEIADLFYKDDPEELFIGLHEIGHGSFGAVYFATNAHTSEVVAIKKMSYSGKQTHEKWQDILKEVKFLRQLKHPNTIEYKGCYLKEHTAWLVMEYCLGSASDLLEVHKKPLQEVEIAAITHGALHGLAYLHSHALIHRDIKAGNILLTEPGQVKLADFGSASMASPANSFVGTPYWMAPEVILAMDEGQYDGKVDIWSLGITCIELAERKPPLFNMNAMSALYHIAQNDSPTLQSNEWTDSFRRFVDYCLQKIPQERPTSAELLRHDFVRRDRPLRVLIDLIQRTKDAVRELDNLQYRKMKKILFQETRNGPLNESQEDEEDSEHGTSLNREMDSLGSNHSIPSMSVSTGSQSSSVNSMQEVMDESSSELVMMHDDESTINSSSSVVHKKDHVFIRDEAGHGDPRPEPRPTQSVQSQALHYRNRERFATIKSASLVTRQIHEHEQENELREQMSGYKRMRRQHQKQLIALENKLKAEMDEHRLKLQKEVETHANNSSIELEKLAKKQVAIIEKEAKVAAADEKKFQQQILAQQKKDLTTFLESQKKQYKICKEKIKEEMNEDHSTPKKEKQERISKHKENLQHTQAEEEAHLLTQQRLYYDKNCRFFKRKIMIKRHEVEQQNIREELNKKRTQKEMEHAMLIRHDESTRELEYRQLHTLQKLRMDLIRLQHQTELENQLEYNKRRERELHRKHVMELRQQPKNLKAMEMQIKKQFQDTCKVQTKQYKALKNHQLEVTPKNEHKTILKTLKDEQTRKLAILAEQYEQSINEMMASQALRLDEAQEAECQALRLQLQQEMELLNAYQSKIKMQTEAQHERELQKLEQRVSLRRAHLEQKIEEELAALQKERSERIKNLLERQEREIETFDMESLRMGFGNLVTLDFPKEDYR

[14] = target: T4, Serine/threonine-protein kinase TAO3 (Homo sapiens); conditions: at 10 µM
[15] = target: T5, Serine/threonine-protein kinase TBK1 (Homo sapiens) (UniProt Q9UHD2); conditions: at 1 µM
T5 sequence (whole entry): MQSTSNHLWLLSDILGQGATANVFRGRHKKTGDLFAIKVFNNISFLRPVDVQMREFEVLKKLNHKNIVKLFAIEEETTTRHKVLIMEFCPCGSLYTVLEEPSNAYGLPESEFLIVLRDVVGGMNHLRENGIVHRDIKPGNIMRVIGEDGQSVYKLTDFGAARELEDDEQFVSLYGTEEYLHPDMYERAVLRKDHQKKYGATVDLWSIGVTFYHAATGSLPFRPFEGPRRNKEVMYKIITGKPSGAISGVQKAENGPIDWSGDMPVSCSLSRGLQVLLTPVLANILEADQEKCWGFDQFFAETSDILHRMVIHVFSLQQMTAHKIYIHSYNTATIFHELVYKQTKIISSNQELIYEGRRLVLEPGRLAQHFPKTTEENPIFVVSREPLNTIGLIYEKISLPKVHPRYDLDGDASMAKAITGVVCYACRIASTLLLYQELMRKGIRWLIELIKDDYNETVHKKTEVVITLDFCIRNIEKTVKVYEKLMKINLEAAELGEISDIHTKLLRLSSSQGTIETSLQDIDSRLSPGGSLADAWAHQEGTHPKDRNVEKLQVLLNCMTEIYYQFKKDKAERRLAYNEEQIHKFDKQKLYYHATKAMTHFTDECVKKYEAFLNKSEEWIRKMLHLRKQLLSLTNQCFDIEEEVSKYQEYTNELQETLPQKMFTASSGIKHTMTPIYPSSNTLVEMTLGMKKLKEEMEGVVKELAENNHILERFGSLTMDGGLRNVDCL

[16] = target: T5, Serine/threonine-protein kinase TBK1 (Homo sapiens); conditions: at 10 µM
[17] = target: T6, TGF-beta receptor type-1 (Homo sapiens) (UniProt P36897); conditions: at 1 µM
T6 sequence (whole entry): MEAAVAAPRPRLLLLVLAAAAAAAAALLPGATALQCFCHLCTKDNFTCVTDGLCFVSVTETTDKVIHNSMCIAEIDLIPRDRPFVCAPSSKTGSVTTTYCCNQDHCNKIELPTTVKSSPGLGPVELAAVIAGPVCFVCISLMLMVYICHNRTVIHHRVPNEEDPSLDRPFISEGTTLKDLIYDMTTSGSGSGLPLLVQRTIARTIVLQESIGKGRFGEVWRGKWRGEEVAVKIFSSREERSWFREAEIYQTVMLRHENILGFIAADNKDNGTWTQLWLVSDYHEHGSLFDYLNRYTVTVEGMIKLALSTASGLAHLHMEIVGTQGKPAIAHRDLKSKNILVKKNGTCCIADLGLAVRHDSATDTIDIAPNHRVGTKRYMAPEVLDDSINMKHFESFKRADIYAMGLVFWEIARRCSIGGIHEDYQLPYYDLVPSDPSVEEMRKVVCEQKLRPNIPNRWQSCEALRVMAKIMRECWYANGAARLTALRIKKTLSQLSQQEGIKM

[18] = target: T6, TGF-beta receptor type-1 (Homo sapiens); conditions: at 10 µM
[19] = target: Insulin-like growth factor 1 receptor (Homo sapiens) (UniProt P08069); conditions: at 1 µM
Chain of Insulin-like growth factor 1 receptor (Homo sapiens) (P08069 31-736 limits assumed): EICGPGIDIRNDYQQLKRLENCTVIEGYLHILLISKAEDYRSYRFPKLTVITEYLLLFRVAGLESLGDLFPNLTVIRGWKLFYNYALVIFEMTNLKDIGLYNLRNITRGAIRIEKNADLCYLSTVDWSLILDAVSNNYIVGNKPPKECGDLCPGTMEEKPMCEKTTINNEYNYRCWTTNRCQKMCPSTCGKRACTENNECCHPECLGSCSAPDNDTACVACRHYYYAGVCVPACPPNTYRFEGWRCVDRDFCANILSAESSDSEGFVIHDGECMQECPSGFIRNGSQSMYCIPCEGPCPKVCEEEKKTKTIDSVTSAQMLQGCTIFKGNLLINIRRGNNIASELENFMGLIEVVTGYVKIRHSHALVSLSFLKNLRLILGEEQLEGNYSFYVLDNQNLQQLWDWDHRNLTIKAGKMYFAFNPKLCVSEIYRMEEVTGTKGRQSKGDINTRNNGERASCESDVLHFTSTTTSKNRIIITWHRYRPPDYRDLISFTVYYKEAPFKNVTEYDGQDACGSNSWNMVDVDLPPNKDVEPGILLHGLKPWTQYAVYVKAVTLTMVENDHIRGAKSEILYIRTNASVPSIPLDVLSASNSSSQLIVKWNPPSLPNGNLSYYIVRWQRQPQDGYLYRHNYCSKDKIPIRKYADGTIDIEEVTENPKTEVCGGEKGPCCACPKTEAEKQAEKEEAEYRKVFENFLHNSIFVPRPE
Chain of Insulin-like growth factor 1 receptor (Homo sapiens) (P08069 741-1367 limits assumed): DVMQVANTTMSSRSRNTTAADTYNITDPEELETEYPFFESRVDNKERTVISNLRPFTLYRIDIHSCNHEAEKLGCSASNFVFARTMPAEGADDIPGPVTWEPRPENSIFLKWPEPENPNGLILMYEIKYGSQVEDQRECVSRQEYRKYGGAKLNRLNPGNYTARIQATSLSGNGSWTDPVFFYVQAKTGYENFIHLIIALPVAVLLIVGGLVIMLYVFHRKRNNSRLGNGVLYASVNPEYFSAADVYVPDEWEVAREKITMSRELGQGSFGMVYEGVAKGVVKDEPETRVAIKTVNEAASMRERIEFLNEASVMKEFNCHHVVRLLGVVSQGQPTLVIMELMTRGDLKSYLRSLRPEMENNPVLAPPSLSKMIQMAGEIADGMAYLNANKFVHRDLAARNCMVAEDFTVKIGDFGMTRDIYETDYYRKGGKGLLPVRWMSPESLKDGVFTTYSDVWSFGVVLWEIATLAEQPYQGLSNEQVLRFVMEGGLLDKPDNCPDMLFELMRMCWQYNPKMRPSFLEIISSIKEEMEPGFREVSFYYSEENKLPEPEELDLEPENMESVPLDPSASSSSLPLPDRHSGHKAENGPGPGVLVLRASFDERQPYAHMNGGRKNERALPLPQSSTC

[20] = target: Insulin-like growth factor 1 receptor (Homo sapiens) (UniProt P08069); conditions: at 10 µM

Chain of Serine/threonine-protein kinase PLK2 (Homo sapiens) (Q9NYY3 whole entry, looked up): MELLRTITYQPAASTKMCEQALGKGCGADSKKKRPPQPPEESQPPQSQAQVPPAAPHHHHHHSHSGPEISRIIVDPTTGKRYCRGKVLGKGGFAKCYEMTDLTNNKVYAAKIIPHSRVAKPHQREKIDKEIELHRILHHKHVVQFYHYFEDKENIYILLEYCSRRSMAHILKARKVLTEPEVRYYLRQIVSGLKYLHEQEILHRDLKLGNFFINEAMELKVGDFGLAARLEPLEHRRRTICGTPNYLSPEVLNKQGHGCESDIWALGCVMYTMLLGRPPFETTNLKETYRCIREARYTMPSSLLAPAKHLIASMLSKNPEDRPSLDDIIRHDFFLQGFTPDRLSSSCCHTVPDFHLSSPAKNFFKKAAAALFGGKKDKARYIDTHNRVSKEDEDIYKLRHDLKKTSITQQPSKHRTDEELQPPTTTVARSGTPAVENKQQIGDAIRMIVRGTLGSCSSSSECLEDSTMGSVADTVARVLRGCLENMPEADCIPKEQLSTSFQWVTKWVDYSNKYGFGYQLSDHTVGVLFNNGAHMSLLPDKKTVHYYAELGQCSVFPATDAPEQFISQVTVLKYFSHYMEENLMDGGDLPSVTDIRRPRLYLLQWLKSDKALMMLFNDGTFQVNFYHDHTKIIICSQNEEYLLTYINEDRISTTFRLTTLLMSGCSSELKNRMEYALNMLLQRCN
Chain of Serine/threonine-protein kinase 33 (Homo sapiens) (Q9BYT3 whole entry, looked up): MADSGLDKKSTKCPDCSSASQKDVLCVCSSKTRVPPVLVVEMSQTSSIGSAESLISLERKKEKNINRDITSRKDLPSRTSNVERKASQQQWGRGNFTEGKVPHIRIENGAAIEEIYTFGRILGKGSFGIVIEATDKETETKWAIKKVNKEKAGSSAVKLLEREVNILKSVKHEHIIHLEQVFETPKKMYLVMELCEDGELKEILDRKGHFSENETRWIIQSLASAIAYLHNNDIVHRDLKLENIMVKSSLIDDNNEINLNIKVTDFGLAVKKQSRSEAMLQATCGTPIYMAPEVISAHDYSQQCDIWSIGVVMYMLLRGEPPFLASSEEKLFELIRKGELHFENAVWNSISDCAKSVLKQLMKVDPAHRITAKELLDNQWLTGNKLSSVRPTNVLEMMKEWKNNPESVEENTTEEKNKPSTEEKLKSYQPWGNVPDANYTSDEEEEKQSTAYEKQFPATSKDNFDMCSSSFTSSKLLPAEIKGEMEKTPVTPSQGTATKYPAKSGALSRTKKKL

Row | Structure (SMILES) | residual activity [1] [%] | residual activity [2] [%] | residual activity [3] [%] | residual activity [4] [%] | residual activity [5] [%] | residual activity [6] [%] | residual activity [7] [%] | residual activity [8] [%] | residual activity [9] [%] | residual activity [10] [%] | residual activity [11] [%] | residual activity [12] [%] | residual activity [13] [%] | residual activity [14] [%] | residual activity [15] [%] | residual activity [16] [%] | residual activity [17] [%] | residual activity [18] [%] | residual activity [19] [%] | residual activity [20] [%]
1 | COc1cc(OC)c(/C=C2\C(=O)Nc3ccccc32)c(OC)c1 | 92 | 92 | 100 | 92 | 102 | 96 | 92 | 81 | 95 | 83 | 104 | 81 | 90 | 68 | 61 | 56 | 79 | 81 | 95 | 98
2 | N/C(=N\[N+](=O)[O-])N/N=C\c1ccc(-c2cccc([N+](=O)[O-])c2)o1 | – | – | 99 | 98 | – | – | – | 89 | 91 | 88 | – | – | 96 | 93 | 94 | 72 | 98 | 98 | – | –
